WRN helicase inh-1: qHTS for Inhibitors of WRN Helicase; AID 651768, 2012; Bifunctional 3'-5' exonuclease/ATP-dependent helicase WRN (Homo sapiens), Q14191; WRN helicase unwinding, fluorescent forked duplex, kinetic; 360,000 tested, 0.46% active; Potency, µM (top dose mostly 114 µM), hits mostly inhibitors; further: nearly all actives have a fitted effect of over 55% in size
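Kinetic red-fluorescence monitoring (525/598 nm) tracks WRN helicase activity after 100 nM fluorophore-quencher forked duplex and 2 mM ATP are added to 20 nM enzyme pretreated 15 min at room temperature with compound.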
PI5P4K alpha inh: qHTS for Inhibitors of phosphatidylinositol 5-phosphate 4-kinase (PI5P4K); Phosphatidylinositol 5-phosphate 4-kinase type-2 alpha (Homo sapiens), P48426; PI5P4Kalpha enzyme, ADP-Glo luminescence, 60 min; stronger effect = lower value; max response, %; 330,000 tested, 1.2% active; AID 652105, 2013; active means max response of -50% or lower; inconclusive means between -30% and -50%; inactive means -30% or higher; further: value at the top dose of about 77 µM
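Single end-point luminescence (ADP-Glo) quantified ADP from PI5P4Kalpha turnover; ATP 5 microM final, 1 h at RT, 0.1% CHAPS and 0.28 mM EGTA in HEPES pH 7.4.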
POLK inh: qHTS for Inhibitors of Polymerase Kappa. DNA polymerase kappa (Homo sapiens), Q9UBT6. purified Pol kappa, fluorescent DNA synthesis assay, 10 min. Potency, µM (highest dose often 107 µM), most hits filed as inhibitors. 400,000 tested, 0.53% active
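50 nM final substrate added after 15 min RT preincubation of 10 nM Pol kappa with compound; fluorescence read at 0 and 10 min.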
POLH inh: qHTS for Inhibitors of Polymerase Eta; recombinant Pol eta, fluorescent DNA replication assay; AID 588591, 2011; DNA polymerase eta (Homo sapiens), Q9Y253; 390,000 tested, 1.2% active; Potency, µM (series often up to 114 µM), actives largely listed as inhibitors
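Pol eta at 10 nM preincubated with compounds 15 min at room temperature; reaction started with fluorescent substrate (50 nM final) and read kinetically at 0 and 10 min.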
POLB inh: qHTS Assay for Inhibitors of DNA Polymerase Beta | P06746 | Pol beta primer extension/strand displacement, fluorescence kinetic | Potency, µM (top dose mostly 114 µM), usual class: inhibitors | 340,000 tested, 1.3% active
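10 nM enzyme + cpd, 15 min RT; start with substrate 50 nM final; read 0 min and after 10 min RT. Corrected, normalized data; 4-parameter Hill curve fit.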
POLI inh: qHTS for Inhibitors of Polymerase Iota; DNA polymerase iota (Homo sapiens), Q9UNA4; Pol iota fluorescent replication assay, 10 min; Potency, µM (highest dose often 115 µM), usual class: inhibitors; 390,000 tested, 1% active; AID 588590, 2011
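Pol iota at 10 nM preincubated 15 min with compounds at room temperature; reaction started with fluorescent substrate, 50 nM final. Fluorescence read kinetically at 0 and 10 min; buffer-only wells as negative control.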
WRN helicase inh-2: qHTS for Inhibitors of WRN Helicase: Confirmatory Assay for Cherry-picked Compounds; shares compounds with WRN helicase inh-1; WRN helicase DNA unwinding, fluorescence kinetic; Potency, µM (series often up to 57.1 µM), hits mostly inhibitors; 610 tested, 63% active; AID 720497, 2013; further: nearly all actives have a fitted effect of over 65% in size
TO displacement: qHTS for Inhibitors of WRN Helicase: Thiazole Orange DNA Binding Counterscreen; shares compounds with WRN helicase inh-1; thiazole orange DNA binding displacement, fluorescence; Potency, µM (series often up to 57.1 µM), usual class: inhibitors; 610 tested, 10% active;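 further: drop in dye fluorescence marks compound binding to DNA; nearly all actives have a fitted effect of over 60% in size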
BLM helicase inh: qHTS for Inhibitors of WRN Helicase: BLM Helicase Counterscreen for WRN Inhibitors. shares compounds with WRN helicase inh-1. Recombinant BLM helicase DNA unwinding, red fluorescence. Potency, µM (titrated, usually from 57.1 µM), actives largely listed as inhibitors. 610 tested, 60% active. AID 720503, 2013; further: nearly all actives have a fitted effect of over 60% in size
Of the large screens only hits and unclear results are named; the others gave an inactive call (follow-up assays come after a bar, where shown). Only some compounds are listed: those with a hit (about 2.8% of all), similar ones and a draw of the others. Unless noted, the call rests on the fitted dose curve; in most records, active means well fitted curve in the direction sought with a large enough effect; inconclusive means small, poorly fitted or top-dose-only effect, or another doubt; inactive means no such curve, though single readings can be large; an effect the other way counts as inactive or inconclusive.

C(=C1C=c2ccccc2=C1)c1ccc(N=Nc2ccc(C=C3C=c4ccccc4=C3)cc2)cc1	none (no result: WRN helicase inh-1, PI5P4K alpha inh, POLH inh, POLB inh)
CCc1ccc2c(c1)C(NC(C)=O)C(=O)N2CCN1CCOCC1 (stereo not given)	WRN helicase inh-1 44.7µM, POLH inh inconclusive, POLI inh 2.24µM | WRN helicase inh-2 inconclusive | TO displacement inactive | BLM helicase inh 19.2µM
COc1ccc(NC(=O)c2cc3c(-c4ccc(OC)c(OC)c4)nn(C)c3s2)cc1OC	WRN helicase inh-1 11.9µM, POLK inh inconclusive, POLH inh inconclusive, POLB inh 28.2µM, POLI inh inconclusive | WRN helicase inh-2 13.6µM | TO displacement inactive | BLM helicase inh 13.6µM
O=[N+]([O-])c1c(Nc2ccccc2)ccc2nonc12	none
COc1ccc(-n2ccnc(NCc3ccccc3OC)c2=O)cc1	none (no result: WRN helicase inh-1, PI5P4K alpha inh)
COc1ccc2cc3cc(C(=O)NCc4cccs4)oc3nc2c1	WRN helicase inh-1 39.8µM, POLH inh inconclusive, POLB inh 22.4µM, POLI inh inconclusive | WRN helicase inh-2 24.1µM | TO displacement inactive | BLM helicase inh 15.2µM
C#CCOc1ccc(/C=C2/C(=O)ON=C2C)cc1Br	WRN helicase inh-1 inconclusive, POLB inh inconclusive | WRN helicase inh-2 inactive | TO displacement inactive | BLM helicase inh inconclusive
CCOC(=O)c1sc2nc3c(SCCC#N)cc(C(=O)c4cc(F)ccc4O)cn3c(=O)c2c1C	none
CCCN1C(=O)/C(=C/C=C2\N(CC)c3ccccc3C2(C)C)SC1=S	WRN helicase inh-1 18.9µM, POLH inh 56.2µM | WRN helicase inh-2 21.5µM | TO displacement inactive | BLM helicase inh 21.5µM
COC(=O)c1scc(-c2ccc(C)cc2)c1S(=O)(=O)N1CCN(c2ccc(C(C)=O)cc2)CC1	POLH inh inconclusive (no result: WRN helicase inh-1, PI5P4K alpha inh)
O=S(=O)(Nc1cc(Sc2ncn[nH]2)c(O)c2ccccc12)c1ccccc1	WRN helicase inh-1 35.5µM, PI5P4K alpha inh -90.0, POLH inh 22.4µM, POLB inh inconclusive, POLI inh 1.12µM | WRN helicase inh-2 inconclusive | TO displacement inactive | BLM helicase inh inconclusive
COc1ccc(N2CCN(C(CNC(=O)c3c(F)cccc3F)c3ccc4c(c3)OCO4)CC2)cc1 (stereo not given)	none (no result: WRN helicase inh-1, PI5P4K alpha inh)
C[C@H]1c2cccc(O)c2C(O)=C2C(=O)[C@]3(O)C(O)=C(C(N)=O)C(=O)[C@@H](N(C)C)C3[C@@H](O)C21 (stereo not given in full)	none (no result: POLB inh)
Cc1cccc(C(=O)Oc2c(Sc3ccccc3)c(C)nn2C(C)(C)C)c1	none (no result: WRN helicase inh-1, PI5P4K alpha inh)
COc1ccc(/C=C2/C(=O)ON=C2C)cc1Cl	WRN helicase inh-1 inconclusive | WRN helicase inh-2 inactive | TO displacement inactive | BLM helicase inh inactive
CC(C)(C)n1ncc2c(=O)n(Cc3ccc(C#N)cc3F)cnc21	none (no result: WRN helicase inh-1, PI5P4K alpha inh, POLH inh, POLB inh)
CCOc1ccc(CCNC(=O)c2ccc3c(=O)[nH]c4c(C(=O)NC(C)C)sc(=S)n4c3c2)cc1	none
CN(C)CCC(=O)C(Cc1ccccc1)c1ccccc1 (stereo not given)	WRN helicase inh-1 7.94µM, POLI inh inconclusive (no result: POLB inh) | WRN helicase inh-2 inactive | TO displacement inactive | BLM helicase inh inactive
CCOc1cc(/C=C2\C(=O)ON=C2C)ccc1OCc1ccccc1	WRN helicase inh-1 inconclusive, POLH inh inconclusive | WRN helicase inh-2 inconclusive | TO displacement inactive | BLM helicase inh inactive
Cc1cc(C)cc(NC(=O)N2CCN(C)c3ncccc32)c1	none (no result: WRN helicase inh-1, PI5P4K alpha inh)
